Data from ChEMBL document CHEMBL3988442, “University of Dundee, Small-Polar-MMV Screening Library” (2021).
Out of some 66,000 compounds screened, about 960 (1.5%) showed an effect of 50% or more. Shown is part of a subset that was picked to be rich in strong results.

Test system: Trypanosoma brucei
Assay: Trypanosoma brucei 72 hour study
Type: functional, organism-based
Design: scale not given: in the data most compounds retested in dose-response had high values

## CSCC[C@@H](CO)Nc1ccc(-c2nc(-c3ccccc3F)no2)cn1
30.3 µM, […]
  Percent Effect: -25.91%

## COc1cccc(-c2nc(C)c(C(=O)NCCC(=O)O)s2)c1
30 µM, 30.03 µM
  Percent Effect: -31.35%

## Cc1noc(C)c1CN1CCN(Cc2ccncc2)c2ncccc2C1.O=C(O)C(F)(F)F.O=C(O)C(F)(F)F.O=C(O)C(F)(F)F
30 µM, 30.03 µM
  Percent Effect: 43.91%

## CC(N)C(=O)N1CCC(Oc2cccc(C(F)(F)F)c2)CC1 (stereo not drawn)
30.3 µM, […]
  Percent Effect: 98.32%

## C1CCC(CNC2CCCN(Cc3noc(C4CC4)n3)C2)C1 (stereo not drawn)
30.3 µM, […]
  Percent Effect: 26.01%

## O=C(CN1CCCCC1)N1CCC(c2cc(=O)n3c(n2)CCCCC3)C1.O=C(O)CC(O)(CC(=O)O)C(=O)O (stereo not drawn)
30.3 µM, […]
  Percent Effect: -11%

## O=C1NCC2(CCCN(Cc3ccc(Cl)s3)C2)Oc2ccccc21 (stereo not drawn)
30 µM, 30.03 µM
  Percent Effect: 12.52%

## Cc1nc(N(C)C2CCCCC2)ncc1C(C)NC(=O)c1cccnc1 (stereo not drawn)
30.3 µM, […]
  Percent Effect: -134.2%

## Cc1ccc(N2CC[C@H](OCC3CC3)[C@@H]2Cc2cnn(C)c2)nn1
30 µM, 30.03 µM
  Percent Effect: 51.55%

## CCn1ncc(-c2cc(C(F)(F)F)nc(N3CCC(N)CC3)n2)c1C
30.3 µM, […]
  Percent Effect: 100.2%

## CC(C)c1nccc(CN(C)Cc2cnn(-c3ccccc3)c2)n1
30 µM, 30.03 µM
  Percent Effect: 6.527%

## O=C(c1cc[nH]n1)N1CCCC(c2cc(C(F)(F)F)[nH]n2)C1 (stereo not drawn)
30.3 µM, […]
  Percent Effect: 17.05%

## Cl.O=C(Nc1cccc(F)c1)C1=NOC2(CCNCC2)C1
30.3 µM, […]
  Percent Effect: -7.13%

## O=C(NCCc1ccn(-c2ccc(F)cc2)n1)C1CCCO1 (stereo not drawn)
30.3 µM, […]
  Percent Effect: 99.62%

## CSc1nccc(N2CCC3(CCCN(CCc4ccccc4)C3)C2)n1 (stereo not drawn)
30.3 µM, […]
  Percent Effect: 100.6%

## COc1ccc(C2CN(c3nc(C)cc(C)n3)CCN2C(C)=O)cc1 (stereo not drawn)
30.3 µM, […]
  Percent Effect: 9.247%

## O=C(O)C1CN(c2cncc(Cc3ccccc3F)n2)C1
30.3 µM, […]
  Percent Effect: -23.43%

## CC(C)(N)C(=O)N1CCC(c2nccnc2Oc2cccc(F)c2)CC1
30.3 µM, […]
  Percent Effect: 6.584%

## COc1cccc(S(=O)(=O)Cc2noc(CC(C)C)n2)c1
30.3 µM, […]
  Percent Effect: 1.682%

## N#Cc1c2n(c3c(=O)[nH]cnc13)CCCC2
30 µM, 30.03 µM
  Percent Effect: -59.85%

## Cc1nc(C)c(S(=O)(=O)NC(=O)c2ccoc2)s1
30 µM, 30.03 µM
  Percent Effect: -10.98%

## O=C(O)C(F)(F)F.O=C(O)C(F)(F)F.c1cnc(N2CCC3(CCN(CC4CC4)CC3)CC2)nc1
30.3 µM, […]
  Percent Effect: 8.512%

## CCN(Cc1nc2c(cnn2C)c(=O)[nH]1)c1cc(C)cc(C)c1
10 µM
  Percent Effect: -28.14%
30.3 µM, […]
  Percent Effect: -21.13%

## N#Cc1ccc(N2CCCC3(CCN(c4cncnc4)C3=O)C2)nc1.O=C(O)C(F)(F)F (stereo not drawn)
30.3 µM, […]
  Percent Effect: -13.65%

## Cl.O=C(Nc1cc(C(F)(F)F)c[nH]c1=O)C1CCCCN1 (stereo not drawn)
30 µM, 30.03 µM
  Percent Effect: 4.306%

## Cc1ccccc1CC(=O)NCCNc1nccc(C(F)(F)F)n1
30 µM, 30.03 µM
  Percent Effect: -20.25%

## CNc1ccnc(NCC(=O)Nc2cc(C)ccc2OC)n1
30 µM, 30.03 µM
  Percent Effect: 42.18%

## COc1ccccc1NC(=O)CCNC(=O)c1ccoc1
30 µM, 30.03 µM
  Percent Effect: -15.64%

## CNc1ccnc(NCCC(=O)Nc2ccccc2C)n1
30 µM, 30.03 µM
  Percent Effect: 51.25%

## CNc1ccnc(NCCC(=O)Nc2ccccc2OC)n1
30 µM, 30.03 µM
  Percent Effect: 54.56%

## Cc1ccccc1NC(=O)CCNC(=O)c1ccoc1
30 µM, 30.03 µM
  Percent Effect: -20.37%

## CN(C)C(=O)[C@H]1C[C@H]2[C@H](CCN2Cc2ccc3c(c2)OCO3)O1.O=C(O)C(F)(F)F
30 µM, 30.03 µM
  Percent Effect: 17.59%

## Cl.N#Cc1ccc(CNCC2(c3ccccc3)CCOCC2)cc1
30.3 µM, […]
  Percent Effect: 24.88%

## Cc1cccc(C(=O)N2CC[C@]3(C[C@H](OCc4ccccn4)CO3)C2)c1.O=C(O)C(F)(F)F
30.3 µM, […]
  Percent Effect: -74.39%

## O=C(NCc1ccccn1)[C@]12COC[C@H]1CN(Cc1ccccc1F)C2.O=C(O)C(F)(F)F.O=C(O)C(F)(F)F
30.3 µM, […]
  Percent Effect: -30.47%

## Cc1nc(CN2CC3(CCN(c4ncccn4)C3)CC2=O)cs1.O=C(O)C(F)(F)F (stereo not drawn)
30 µM, 30.03 µM
  Percent Effect: -28.21%

## COCCNC(=O)CCn1ncc2c(Cl)cccc21
30.3 µM, […]
  Percent Effect: -10.63%

## CN1CCN(c2ccccc2NC(=O)NCCc2ccccc2)CC1
30.3 µM, […]
  Percent Effect: 100.1%

## CN1CCN(c2ccccc2NC(=O)NCC[S+](C)[O-])CC1 (stereo not drawn)
30.3 µM, […]
  Percent Effect: 11.12%

## CN1CCN(c2ccccc2NC(=O)NCCc2ccc(O)cc2)CC1
30.3 µM, […]
  Percent Effect: 8.397%

## O=C(O)C(F)(F)F.O=C1[C@@H]2CCN(Cc3ccoc3)C[C@@H]2OCCN1c1ccccc1
30 µM, 30.03 µM
  Percent Effect: 19.86%

## CC(C)c1cccc(CSc2nnc(CN3CCCC3=O)o2)n1
30 µM, 30.03 µM
  Percent Effect: -4.842%

## O=C1CCCN1Cc1nnc(SCc2ccc3c(c2)CCC3)o1
30 µM, 30.03 µM
  Percent Effect: 47.68%

## CC(C)Oc1ccc(CSc2nnc(CN3CCCC3=O)o2)cc1
30 µM, 30.03 µM
  Percent Effect: 72.7%

## O=C(Cc1ccccn1)N1CC[C@]2(C[C@@H](Oc3ncccc3F)CO2)C1.O=C(O)C(F)(F)F.O=C(O)C(F)(F)F
30 µM, 30.03 µM
  Percent Effect: -12.46%

## CN(CCCn1cnc2c(N)ncnc21)Cc1ccccc1
30 µM, 30.03 µM
  Percent Effect: -6.688%

## CNC(=O)c1cc2c(nc1N(C)C)CCN(c1ncc(F)cn1)CC2.O=C(O)C(F)(F)F
30.3 µM, […]
  Percent Effect: -8.544%

## OCC1CCCN1c1cc(NCCc2ccsc2)ncn1 (stereo not drawn)
30 µM, 30.03 µM
  Percent Effect: 6.798%

## Cc1cc(NC(=O)NCCO)nn1-c1ccc(Cl)cc1Cl
30 µM, 30.03 µM
  Percent Effect: -0.9538%

## O=C(CN1C(=O)CC2(CCCC2)C1=O)NCCc1nccs1
30 µM, 30.03 µM
  Percent Effect: -3.261%

## CN(Cc1cnc(N)nc1)CC1CCCN(CCc2ccc(Cl)cc2)C1 (stereo not drawn)
30 µM, 30.03 µM
  Percent Effect: -6.233%

## COc1ccc(CCN2CCCC(CN(C)Cc3[nH]cnc3C)C2)cc1 (stereo not drawn)
30 µM, 30.03 µM
  Percent Effect: 11.78%

## CN(Cc1ccccc1O)CC1CCCN(CCc2ccc(Cl)cc2)C1 (stereo not drawn)
30 µM, 30.03 µM
  Percent Effect: 6.545%

## CN(Cc1ccncc1)CC1CCCN(CCc2ccc(Cl)cc2)C1 (stereo not drawn)
30 µM, 30.03 µM
  Percent Effect: 15.49%

## Cc1nc[nH]c1CN(C)CC1CCCN(CCc2ccc(Cl)cc2)C1 (stereo not drawn)
30 µM, 30.03 µM
  Percent Effect: 61.25%

## CN(Cc1cccc(O)c1)CC1CCCN(CCc2ccc(Cl)cc2)C1 (stereo not drawn)
30 µM, 30.03 µM
  Percent Effect: 55.85%

## Cc1ccc(NC(C)(C)c2nnnn2-c2ccc(Cl)cc2)c(C)c1
30 µM, 30.03 µM
  Percent Effect: -23.29%

## Cc1nc2cc(C3CCN(Cc4ccccc4F)C3)nn2c(O)c1C (stereo not drawn)
30.3 µM, […]
  Percent Effect: 14.24%

## Cc1nnc([C@H]2C[C@@H]3CCN(Cc4ccc(C)o4)C[C@H]3O2)[nH]1.O=C(O)C(F)(F)F
30 µM, 30.03 µM
  Percent Effect: -11.08%

## COc1cc2c(cc1CN1CCn3c(CO)nnc3C1)CCC2.O=C(O)CC(O)(CC(=O)O)C(=O)O
30.3 µM, […]
  Percent Effect: -66.2%

## O=C(COCC1CC[C@H]2[C@H](CCN2c2ncccn2)O1)N1CCCC1.O=C(O)C(F)(F)F (stereo partly drawn)
30 µM, 30.03 µM
  Percent Effect: -11.45%

## O=C(COC[C@H]1CC[C@H]2[C@H](CCN2c2ccccn2)O1)N1CCCC1.O=C(O)C(F)(F)F
30 µM, 30.03 µM
  Percent Effect: -34.45%

## O=C(COC[C@H]1CC[C@H]2[C@H](CCN2c2ncccn2)O1)N1CCCC1.O=C(O)C(F)(F)F
30 µM, 30.03 µM
  Percent Effect: 52.31%

## O=C(CC1CC1)N1CCC2(CC1)CN(c1cccnc1)C(=O)CO2.O=C(O)C(F)(F)F
30.3 µM, […]
  Percent Effect: -59.01%

## CCOc1ncccc1C(=O)N1CCC(Nc2ccc(C)nn2)CC1
30.3 µM, […]
  Percent Effect: 1.842%
10 mM, 10 mM as filed; unlikely as a test dose
  Percent Effect: -20.5%

## CN(C)S(=O)(=O)N1C[C@H]2C[C@H](C(=O)Nc3cccnc3)[C@@H](C1)O2
30.3 µM, […]
  Percent Effect: -739.2%

## COc1ccc(-c2cc(C3CC3)c(C#N)c(N)n2)cc1F
30.3 µM, […]
  Percent Effect: 93.34%

## N#Cc1c(C2CC2)cc(-c2ccc(O)cc2)nc1N
30 µM, 30.03 µM
  Percent Effect: 17.72%

## N#Cc1c(C2CC2)cc(-c2ccc(F)c(F)c2)nc1N
30.3 µM, […]
  Percent Effect: -90.74%

## CN(C)CCO[C@@H]1CC[C@H]2[C@H]1OCCN2C(=O)c1ccc(F)cc1.O=C(O)C(F)(F)F
30.3 µM, […]
  Percent Effect: -19.82%

## CN(C)c1cc(CNC(=O)Nc2ccc(N3CCCC3)nc2)ccn1
30.3 µM, […]
  Percent Effect: 18.28%

## O=C(CC1CCC2(CC1)CCN(Cc1cccnc1)CC2)N1CC=CC1.O=C(O)C(F)(F)F.O=C(O)C(F)(F)F
30.3 µM, […]
  Percent Effect: -37.26%

## O=C(C1CCOC1)N1CCC2(CCN(Cc3nccs3)C2)CC1 (stereo not drawn)
30 µM, 30.03 µM
  Percent Effect: 6.218%

## O=C(C1CCOC1)N1CCC2(CCN(Cc3nccs3)CC2)CC1 (stereo not drawn)
30 µM, 30.03 µM
  Percent Effect: 55.49%

## O=C(C1CCOCC1)N1CCC2(CCN(Cc3nccs3)CC2)CC1.O=C(O)C(F)(F)F
30 µM, 30.03 µM
  Percent Effect: 11.85%

## CCn1cc(C(=O)N2C[C@H]3C[C@H](Oc4ccccc4)C[C@H]3C2)cn1
30.3 µM, […]
  Percent Effect: 7.287%

## CS(=O)(=O)NCc1nnc2n1CCN(Cc1ccccn1)C2
30.3 µM, […]
  Percent Effect: 73.82%

## CS(=O)(=O)NCc1nnc2n1CCN(Cc1ccncc1)C2
30.3 µM, […]
  Percent Effect: -346.7%

## CS(=O)(=O)NCc1nnc2n1CCN(Cc1cccnc1)C2
30.3 µM, […]
  Percent Effect: -308.6%

## CC(C)=CCN1C(=O)[C@H]2CC[C@@H]1CN(c1ncccc1C(N)=O)C2
30 µM, 30.03 µM
  Percent Effect: 2.727%

## CC1c2ncc(CNC(=O)C3CC3)n2CCN1Cc1nccs1.O=C(O)C(F)(F)F (stereo not drawn)
30.3 µM, […]
  Percent Effect: -11.04%

## CN1CC(Nc2nc3c(cnn3C(C)(C)C)c(=O)[nH]2)CCC1=O (stereo not drawn)
30 µM, 30.03 µM
  Percent Effect: -21.89%

## CC(C)(C)n1ncc2c(=O)[nH]c(NC3CC=CC3)nc21
30 µM, 30.03 µM
  Percent Effect: 100.8%

## CC(C)(C)n1ncc2c(=O)[nH]c(N3CC(O)C3)nc21
30 µM, 30.03 µM
  Percent Effect: 18.67%

## Cc1ncc(CN2CCC(N(C)Cc3noc(C4CC4)n3)C2)s1 (stereo not drawn)
10 µM
  Percent Effect: -20.3%

## CC(Cn1cccn1)NC(=O)NCc1cccnc1 (stereo not drawn)
10 µM
  Percent Effect: -30.88%

## O=C(O)C(c1ccc2c(c1)OCCO2)N1CCC(N2CCSCC2)CC1 (stereo not drawn)
30 µM, 30.03 µM
  Percent Effect: -29.57%

## Cc1nc2ccccc2nc1CN(C)CC1CCCN1c1cccnn1 (stereo not drawn)
30 µM, 30.03 µM
  Percent Effect: -12.68%

## Cc1nc(CN(C)CC2CCCN2c2cccnn2)nc2ccccc12 (stereo not drawn)
30.3 µM, […]
  Percent Effect: 101.1%

## CN(Cc1nc(N)c2ccccc2n1)CC1CCCN1c1cccnn1 (stereo not drawn)
30 µM, 30.03 µM
  Percent Effect: 4.932%

## Cc1nn(C)c(N(C)C)c1CNCCOc1ccc2c(c1)OCO2.Cl
10 µM
  Percent Effect: -62.44%
